PBM binding z-score data for 40 sequences are collected here from the supplement of paper PMC6555819.

The first test concerns LXRb homodimer (NR concentration 270 nM). Nature of the test: PBM binding z-score (relative to random genomic background probes); higher = stronger binding; sequences stand for … in GC…GCGATTGACAGCGTAGAATGAAGG
The method in brief: (§1)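 The probes on custom Agilent 4×180K protein-binding microarrays were double-stranded, with 34-nt variable regions bearing direct-repeat seeds, single-nucleotide variants, half-site ablations and random human genomic background sequences. Incubation lasted 1 h with ligand-free nuclear receptor dimers in PBS pH 7.4, 2% milk, 0.02% Triton X-100, 1 mM DTT, 0.2 mg/mL BSA and 0.4 mg/ml salmon testes DNA. Antibodies against each partner (one per run) detected bound dimers, and fluorescence scans were regression-normalized. Binding z-scores take the random background probes as reference.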
In turn, TCTCGGAGGACACGAAGCTCAGAGCTTTCCAGAG yielded a PBM binding z-score of -1.25.

Turning to GCTGCTAGGTCAACTGATGGTCCGCTAAAGCTCG, the PBM binding z-score was -0.00733.

The sequence CCTAGTTGGTCAAGGTCACACTCGCTATAGGTAC registered a PBM binding z-score of 0.997.

As to CTACCAAGGTGAACAAGGTCGCTGATTACTATTC, the PBM binding z-score is -0.68.

ACATACAGGTGATGAAGGTAACTCAGGCTATCAT registered a PBM binding z-score of -0.055.

Consider TAGCCTAGGTCATGGACCAGTATACCACGCGAAC, for which the PBM binding z-score is -0.208.

As for TAGCCTAGGTAATGCGGGCCAGTATAGTGTCGGC, the PBM binding z-score was -1.38.

The sequence CCTTTCGGGTCACGAGGTTATAGCACGACGAGCG gave a PBM binding z-score of 0.882.

The sequence GATACAGGGTCAGCTAGAAGCCAGAGTATGGAAA yielded a PBM binding z-score of -0.479.

Take ATTTCTAGGTAACAAGTTCAGTGAAAGAGAGGAC: the PBM binding z-score was found to be 1.41.

With ACTCGGAGGACAAAGGTCTGAGCTACGCCAGTGA, the PBM binding z-score is -0.665.

The sequence CCTAGCAGGCCAGGGTCAGTCAAGCATTTCGCTT registered a PBM binding z-score of -1.29.

Regarding CCTACTGGGCCCTTCAGAGGTCATTGATCATATG, the PBM binding z-score was found to be 0.134.

Sequence CCTTACGGGTCACGAGGTTATACCACGACGAGCG had a PBM binding z-score of -0.0941.

Sequence CAAACTAGGTCAAGAGGTCAAAGTACGCTTCCCG displayed a PBM binding z-score of 2.26.

Sequence CGAACGAGGGCAAGAGTTGATAGCAAATGCCGAT showed a PBM binding z-score of -0.921.

Take ATCGAAAGGTCGATGTGAGTATAGAGAAAGGGAA: the PBM binding z-score was found to be 0.549.

In turn, CCTTACGGGTCACCCCAGGTTATAGCATCGGAGT came in with a PBM binding z-score of -0.027.

For ATCTCTAGGTAAAGTTCAGTGACAGATCGATAGA, the PBM binding z-score is 1.26.

For AGAACGAGTGCACGCTGAGTTGATAGCAGAGTAG, the PBM binding z-score was -1.13.

In the case of CCTCGGAGGACAACAGGAGGGCAGAGCTGCCAGA, the PBM binding z-score was -0.963.

Regarding ATATTTAGGTTAGCTGGGGTCATTCAGACTAGGC, the PBM binding z-score stood at 2.59.

As for CCGACTGGGGCATAAGGTCACCATAAGCCAGCCC, the PBM binding z-score is -0.819.

Consider GCGACTGGGGCAAAGCAGGTTACCATCAGGTTGG, for which the PBM binding z-score is -1.13.

Turning to CCGACTGGGGCCAAGGTTACCATACTCAGTACGA, the PBM binding z-score is -0.267.

Regarding TCATATAAGTAATACAGGTGAAAGTCGGCATCTA, the PBM binding z-score is 0.275.

Consider CGAACTAGGTCATTCAGGACAGTGAATACATTGA, for which the PBM binding z-score was 0.253.

In turn, CAAACTAGGTCCCGAAAGGTCAAAGTCGAATGAC showed a PBM binding z-score of 1.82.

Take TGAATGAGGTTAAAGATTAGGGAACGTGGCGTCG: the PBM binding z-score was determined as 0.449.

In turn, AGTCAAAGTTCATCTAGGTAATGTAAGATATGCT came in with a PBM binding z-score of 1.98.

Regarding ACTAGGAGGCCAAGTTTGGGTCACTCAAACAAAG, the PBM binding z-score was -0.287.

For the sequence CCGACTGGGCCATAAGGTTACCATAAGCCAGCCC, the PBM binding z-score is -0.941.

Sequence GCGACTGGGGCATCAGCAGGTTACTATAACTTAA displayed a PBM binding z-score of -0.343.

Take CGAACTAGGTCAAGGACGGTGAATCTCCGCACGC: the PBM binding z-score was -0.582.

Turning to ATCGAAAGGTCGGAGGTGAGTATACCCACCCGAA, the PBM binding z-score was found to be 0.308.

CCAGACAGGTGAAAGGTAAATCAGTCTGGTACGC yielded a PBM binding z-score of -0.327.

AGAATGAGTTTACCAAAGATCAGGGAAACGCTTG registered a PBM binding z-score of -0.632.

For GCTATTAGTTGAAAGGGCTACCGAATGATTCTCG, the PBM binding z-score is -0.468.

As for TCTAGCAGGCCAGAGGGTAACTCAAGAGGTACGG, the PBM binding z-score was -1.36.

CCTAGTTGGTCAGAAGGTCACACACCGGATATGA registered a PBM binding z-score of 1.07.

The test system of a further test is PPARa:RXRa (NR concentration 270 nM, RXRa partner concentration 90 nM). The test is described as above. The method in brief:
as §1
The sequence TCTCGGAGGACACGAAGCTCAGAGCTTTCCAGAG gave a PBM binding z-score of -0.0868.

In the case of GCTGCTAGGTCAACTGATGGTCCGCTAAAGCTCG, the PBM binding z-score stood at 3.41.

CCTAGTTGGTCAAGGTCACACTCGCTATAGGTAC returned a PBM binding z-score of 3.86.

The sequence CTACCAAGGTGAACAAGGTCGCTGATTACTATTC came in with a PBM binding z-score of 2.38.

In turn, ACATACAGGTGATGAAGGTAACTCAGGCTATCAT yielded a PBM binding z-score of 0.484.

In turn, TAGCCTAGGTCATGGACCAGTATACCACGCGAAC had a PBM binding z-score of 4.18.

In turn, TAGCCTAGGTAATGCGGGCCAGTATAGTGTCGGC had a PBM binding z-score of -0.346.

Regarding CCTTTCGGGTCACGAGGTTATAGCACGACGAGCG, the PBM binding z-score worked out at 6.42.

Take GATACAGGGTCAGCTAGAAGCCAGAGTATGGAAA: the PBM binding z-score worked out at 4.45.

For ATTTCTAGGTAACAAGTTCAGTGAAAGAGAGGAC, the PBM binding z-score was found to be 2.76.

With ACTCGGAGGACAAAGGTCTGAGCTACGCCAGTGA, the PBM binding z-score is 0.582.

In turn, CCTAGCAGGCCAGGGTCAGTCAAGCATTTCGCTT gave a PBM binding z-score of 1.85.

Consider CCTACTGGGCCCTTCAGAGGTCATTGATCATATG, for which the PBM binding z-score worked out at 3.32.

The sequence CCTTACGGGTCACGAGGTTATACCACGACGAGCG displayed a PBM binding z-score of 6.07.

CAAACTAGGTCAAGAGGTCAAAGTACGCTTCCCG: the PBM binding z-score was found to be 6.64.

The sequence CGAACGAGGGCAAGAGTTGATAGCAAATGCCGAT came in with a PBM binding z-score of 1.52.

In turn, ATCGAAAGGTCGATGTGAGTATAGAGAAAGGGAA came in with a PBM binding z-score of 3.35.

Consider CCTTACGGGTCACCCCAGGTTATAGCATCGGAGT, for which the PBM binding z-score was found to be 5.01.

With ATCTCTAGGTAAAGTTCAGTGACAGATCGATAGA, the PBM binding z-score is 2.36.

AGAACGAGTGCACGCTGAGTTGATAGCAGAGTAG gave a PBM binding z-score of 0.0263.

For the sequence CCTCGGAGGACAACAGGAGGGCAGAGCTGCCAGA, the PBM binding z-score was -0.724.

In turn, ATATTTAGGTTAGCTGGGGTCATTCAGACTAGGC yielded a PBM binding z-score of 4.96.

Take CCGACTGGGGCATAAGGTCACCATAAGCCAGCCC: the PBM binding z-score is 4.02.

Turning to GCGACTGGGGCAAAGCAGGTTACCATCAGGTTGG, the PBM binding z-score stood at 1.24.

In turn, CCGACTGGGGCCAAGGTTACCATACTCAGTACGA gave a PBM binding z-score of 1.91.

Turning to TCATATAAGTAATACAGGTGAAAGTCGGCATCTA, the PBM binding z-score was determined as 1.79.

Sequence CGAACTAGGTCATTCAGGACAGTGAATACATTGA returned a PBM binding z-score of 4.49.

As for CAAACTAGGTCCCGAAAGGTCAAAGTCGAATGAC, the PBM binding z-score is 5.54.

Take TGAATGAGGTTAAAGATTAGGGAACGTGGCGTCG: the PBM binding z-score is 3.74.

On to AGTCAAAGTTCATCTAGGTAATGTAAGATATGCT, for which the PBM binding z-score was determined as 4.95.

For the sequence ACTAGGAGGCCAAGTTTGGGTCACTCAAACAAAG, the PBM binding z-score amounted to 1.36.

As for CCGACTGGGCCATAAGGTTACCATAAGCCAGCCC, the PBM binding z-score was determined as 1.4.

Consider GCGACTGGGGCATCAGCAGGTTACTATAACTTAA, for which the PBM binding z-score was 1.27.

Consider CGAACTAGGTCAAGGACGGTGAATCTCCGCACGC, for which the PBM binding z-score amounted to 4.44.

In the case of ATCGAAAGGTCGGAGGTGAGTATACCCACCCGAA, the PBM binding z-score is 3.57.

In the case of CCAGACAGGTGAAAGGTAAATCAGTCTGGTACGC, the PBM binding z-score was 3.27.

AGAATGAGTTTACCAAAGATCAGGGAAACGCTTG: the PBM binding z-score stood at 0.0717.

For the sequence GCTATTAGTTGAAAGGGCTACCGAATGATTCTCG, the PBM binding z-score is 0.0178.

For TCTAGCAGGCCAGAGGGTAACTCAAGAGGTACGG, the PBM binding z-score came out at 1.15.

For the sequence CCTAGTTGGTCAGAAGGTCACACACCGGATATGA, the PBM binding z-score is 4.17.
